MEKK2mut PB1 HTS = signal of MEK5 binding to mutant human MEKK2 PB1 domain; AID 1530; hit rate 0.35% among 290,000; percent response, % at 10 µM; bead flow cytometry, Alexa488-MEK5 binding to MEKK2 mutant; in the data active = percent response above about 24%, passing the limit was not always enough
MEKK2wt PB1 HTS = raises or lowers MEK5 binding to wildtype human MEKK2 PB1 domain | binding response (% of control), % at 10 µM | hit rate 1.1% among 290,000 | bead flow cytometry, Alexa488-MEK5 binding to MEKK2 WT; actives lie on both sides; in the data active = binding response below about 67% or above about 130%
MEKK3 PB1 HTS = modulators (inhibitors or enhancers) of MEK5 binding to human MEKK3 PB1 domain; hit rate 1.4% among 290,000; AID 1529; binding response (% of control), % at 10 µM; bead-based flow cytometry, Alexa488-MEK5 binding to MEKK3; actives lie on both sides; 0 = blocked by unlabeled MEK5, 100 = vehicle;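 active = binding response more than 3 SD above or below the average of its plate-row segment, actives on both sides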;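 also: Alexa488 bead fluorescence after subtracting the streptavidin-only scavenger bead signal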
VLA-4 inh = inhibition in a human VLA-4 binding assay; hit rate 0.2% among 330,000; VLA-4 expressing cells, ligand binding flow cytometry; P13612; inhibition, % (about 7 µM as worked out from the volumes in the protocol); in the data active = inhibition above about 50%
Target sequence (P13612 whole entry, looked up): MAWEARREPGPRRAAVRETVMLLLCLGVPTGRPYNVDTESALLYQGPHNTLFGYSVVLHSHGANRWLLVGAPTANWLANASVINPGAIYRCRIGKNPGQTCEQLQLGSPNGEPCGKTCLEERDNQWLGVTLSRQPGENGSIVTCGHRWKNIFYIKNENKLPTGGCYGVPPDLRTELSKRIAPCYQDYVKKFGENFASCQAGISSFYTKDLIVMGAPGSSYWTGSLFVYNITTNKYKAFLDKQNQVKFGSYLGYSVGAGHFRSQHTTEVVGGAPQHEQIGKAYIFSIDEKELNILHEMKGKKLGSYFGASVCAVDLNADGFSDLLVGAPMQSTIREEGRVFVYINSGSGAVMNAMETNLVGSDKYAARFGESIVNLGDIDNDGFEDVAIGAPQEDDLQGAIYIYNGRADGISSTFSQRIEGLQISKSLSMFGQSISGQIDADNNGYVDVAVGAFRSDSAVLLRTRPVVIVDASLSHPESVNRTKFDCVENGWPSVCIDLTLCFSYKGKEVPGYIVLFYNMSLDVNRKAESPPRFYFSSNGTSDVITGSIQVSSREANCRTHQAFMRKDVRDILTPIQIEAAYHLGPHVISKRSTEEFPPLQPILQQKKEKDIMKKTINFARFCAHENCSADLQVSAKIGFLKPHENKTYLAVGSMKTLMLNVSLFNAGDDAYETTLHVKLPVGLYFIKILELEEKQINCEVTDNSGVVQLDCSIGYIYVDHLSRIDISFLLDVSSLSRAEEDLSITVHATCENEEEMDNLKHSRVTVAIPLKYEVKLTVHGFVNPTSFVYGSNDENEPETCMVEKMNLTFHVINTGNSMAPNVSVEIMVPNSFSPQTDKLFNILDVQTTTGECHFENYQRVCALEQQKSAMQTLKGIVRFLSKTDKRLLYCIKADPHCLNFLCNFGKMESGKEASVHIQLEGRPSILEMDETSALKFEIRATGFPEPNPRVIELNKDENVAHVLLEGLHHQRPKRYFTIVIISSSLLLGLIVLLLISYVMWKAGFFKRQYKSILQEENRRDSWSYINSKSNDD
VLA-4 mod pick = human VLA-4 allosteric modulation in cherry picked compounds. hit rate 2% among 1,300. shares compounds with VLA-4 inh. inhibition, % at 6.7 µM. U937 cells, HUTS-21 LIBS mAb binding, flow cytometry; LDV ligand present at threefold Kd. AID 2813; in the data active = inhibition above about 40%
Each line names hits and unclear results; the compound was inactive in the other large screens (follow-up assays come after a bar, where shown); ! = not active in a repeat. A selection: hits, their analogues and other compounds. The true share with any hit is near 2.2%.

O=C(CC1C(=O)NCCN1CC1CCCCC1)NCc1ccc(F)cc1 (centres undefined)	none
COc1ccc(S(=O)(=O)NCc2ccccc2Cl)cc1OC	VLA-4 inh 93.0 | VLA-4 mod pick inactive
COc1ccc2[nH]c(S(=O)Cc3ncc(C)c(OC)c3C)nc2c1 (centres undefined)	VLA-4 inh 53.6! | VLA-4 mod pick inactive
CCC[C@@H]1C[C@@H](C(=O)NC(C(C)Cl)[C@H]2O[C@H](SC)[C@H](O)[C@@H](O)[C@H]2O)N(C)C1 (some centres undefined)	none
C[C@H](CO)N1C[C@H](C)[C@@H](CN(C)S(=O)(=O)c2ccc(F)cc2)Oc2c(NS(=O)(=O)c3ccccc3)cccc2C1=O	none (no result: MEKK2mut PB1 HTS, MEKK2wt PB1 HTS, MEKK3 PB1 HTS)
N#Cc1nc(-c2cccc(Cl)c2)oc1N1CCC(C(N)=O)CC1	none
O=C1OC(c2ccc(F)cc2)=N/C1=C\C=C/c1ccccc1	none | VLA-4 mod pick inactive
COCCN1C=C2C(=O)C(C)(OC(=O)c3cccs3)C(=O)C=C2C=C1CCCC(=O)OC (centres undefined)	VLA-4 inh 50 | VLA-4 mod pick inactive
Cc1ccc(CN2CCC(n3nccc3NC(=O)CCOc3ccccc3)CC2)cc1C	VLA-4 inh 105.9 | VLA-4 mod pick inactive
CC(C)c1c(C(=O)N/N=C/c2ccc3c(c2)OCO3)nnn1-c1nonc1N	none
CCOC(=O)c1c(C)[nH]c(C(=O)COC(=O)c2ccco2)c1C	none (no result: MEKK2mut PB1 HTS, MEKK2wt PB1 HTS, MEKK3 PB1 HTS) | VLA-4 mod pick inactive
CCc1nnc(NC(=O)OCc2ccccc2)s1	VLA-4 inh 57 | VLA-4 mod pick inactive
CCOC(=O)C1CCCN(C2CC(=O)N(c3cccc(C(F)(F)F)c3)C2=O)C1 (centres undefined)	none | VLA-4 mod pick inactive
C/C(CC(=O)Nc1cccc2c1CCCC2)=N\NC(=O)c1cccc2ccccc12	none | VLA-4 mod pick inactive
COc1ccc(CNC(=O)Cn2nc(C(F)(F)F)c(Br)c2C)cc1	none
O=C(CSc1nnc(Cc2cc(=O)[nH]c(=O)[nH]2)n1-c1ccccc1)N1CCCCC1	none | VLA-4 mod pick inactive
CCCNC(=O)CN(C1CCCCC1)S(C)(=O)=O	VLA-4 inh 91 | VLA-4 mod pick inactive
COc1ccc(-c2csc(Nc3ncccc3C)n2)cc1	VLA-4 inh 92.2 | VLA-4 mod pick inactive
CCN(CC)S(=O)(=O)c1cccc(C(=O)OCC(=O)Nc2ccccc2OC(F)F)c1	none | VLA-4 mod pick inactive
COc1ccc(-n2c(Cc3cc(=O)[nH]c(=O)[nH]3)nnc2SCC(=O)Nc2ccccc2)cc1	none (no result: MEKK2mut PB1 HTS, MEKK2wt PB1 HTS, MEKK3 PB1 HTS)
COc1ccccc1Nc1nc2ccc(C)cc2cc1C#N	VLA-4 inh 108 (no result: MEKK2mut PB1 HTS, MEKK2wt PB1 HTS, MEKK3 PB1 HTS) | VLA-4 mod pick inactive
COc1cccc(CN2CC(C(=O)NCc3ccc(Cl)s3)CCC2=O)c1 (centres undefined)	none (no result: VLA-4 inh)
CC(C)c1ccc(C(=O)CN2C(=O)NC3(CCc4ccccc43)C2=O)cc1 (centres undefined)	none (no result: MEKK2mut PB1 HTS, MEKK2wt PB1 HTS, MEKK3 PB1 HTS)
Cc1ccc(-n2cnc3scc(-c4cccs4)c3c2=O)cc1	none
Cc1ccc2c([N+](=O)[O-])c(C)ccc2n1	VLA-4 inh 51 | VLA-4 mod pick inactive
O=Cc1cnc(N2CCN(c3ccccc3)CC2)s1	VLA-4 inh 52.1 | VLA-4 mod pick inactive
O=C(Nc1ccc(Cl)c(Cl)c1)Nc1ccccc1O	none | VLA-4 mod pick inactive
CCCOc1ncnc2c1[nH]c1ccc(C)cc12	none | VLA-4 mod pick inactive
Cc1ccc(NC(=O)c2cccc(-n3cnnn3)c2)cc1Cl	none (no result: MEKK2mut PB1 HTS, MEKK2wt PB1 HTS, MEKK3 PB1 HTS)
Cc1cc(C)n(-c2nc(Nc3ccccc3C)nc(-n3nc(C)cc3C)n2)n1	none
Cc1ccc(C(=O)N2CCC(C)CC2)cc1NC1=NC2CS(=O)(=O)CC2S1 (centres undefined)	VLA-4 inh 67 | VLA-4 mod pick inactive
COc1ccc(/C=C/C(=O)Nc2ccccc2C(=O)NCC(c2ccc(OC)cc2)N(C)C)cc1 (centres undefined)	VLA-4 inh 54 | VLA-4 mod pick inactive
CSCCC(NC(=O)COc1ccccc1)C(=O)N1CCCC(C(F)(F)F)C1 (centres undefined)	none (no result: MEKK2mut PB1 HTS, MEKK2wt PB1 HTS, MEKK3 PB1 HTS)
O=C(Nc1nccs1)c1ncc(Cl)c(Cl)c1Cl	none
COc1cccc(C2CC(=O)Nc3cc(OC)c(OC)c(OC)c32)c1OC (centres undefined)	none | VLA-4 mod pick inactive
CCC(C)[C@H]1CNC(=O)C(=O)N1CCCc1cc(OC)c(OC)c(OC)c1 (some centres undefined)	none | VLA-4 mod pick inactive
COc1cc(C(=O)NCCC2=CCCCC2)ccc1OCc1c(C)noc1C	none (no result: MEKK2mut PB1 HTS, MEKK2wt PB1 HTS, MEKK3 PB1 HTS)
Brc1ccc(-c2ccc(/C=N/Nc3nc4ccccc4[nH]3)o2)cc1	none
COc1ccc(C)cc1NC(=O)Cn1c(=O)oc2ccccc21	none | VLA-4 mod pick inactive
Cc1ccc(NC(=O)Nc2ccccc2C(N)=O)cc1	none | VLA-4 mod pick inactive
CCOC(=O)C1CCCN(C2CC(=O)N(c3ccc(C)c(C)c3)C2=O)C1 (centres undefined)	none | VLA-4 mod pick inactive
COc1ccc(-n2nc(C(=O)NCC3CCCO3)c3ccccc3c2=O)cc1 (centres undefined)	none
Cc1nn(CC(=O)Nc2ccc(C(=O)N(C)C)cc2)c(=O)c2ccccc12	VLA-4 inh 51 | VLA-4 mod pick inactive
Cn1c(CNC(=O)c2ccc3c(c2)OCO3)nnc1SCC(=O)Nc1ccccc1F	none
COc1ccc(C)cc1NC(=O)Nc1ccccc1	VLA-4 inh 49.8 | VLA-4 mod pick inactive
Oc1c(Br)cc(Br)cc1CNn1cnnc1	none
OCC1OC(n2cnc3c(NC4CCCCC4)ncnc32)C(O)C1O (centres undefined)	none | VLA-4 mod pick inactive
Cc1ccc(S(=O)(=O)N2CCOCC2)cc1NC(=O)CSc1nnnn1C	none
C[C@H](NCCc1ccc(O)cc1)[C@H](O)c1ccc(O)cc1	VLA-4 inh 51.7 (no result: MEKK2mut PB1 HTS, MEKK2wt PB1 HTS, MEKK3 PB1 HTS) | VLA-4 mod pick inactive
COc1cc(C(=O)NCCN2CCCC2)cc(OC)c1OC	none
CN1/C(=C\C=C2/SC(=S)NC2=O)C(C)(C)c2ccccc21	none
NC(=O)SC/C(=N\S(=O)(=O)c1ccccc1)Nc1ccccc1	none
CC1(C)CC(=O)C2=C(C1)N(c1ccccc1)C(N)=C(C#N)C2c1ccccc1 (centres undefined)	none
COc1ccc(CNCCNC(=O)c2cccs2)cc1OC	VLA-4 inh 65 | VLA-4 mod pick inactive
NS(=O)(=O)c1cccc(NC(=O)CCN2C(=O)C3CCCCC3C2=O)c1 (centres undefined)	VLA-4 inh 53 (no result: MEKK2mut PB1 HTS, MEKK2wt PB1 HTS, MEKK3 PB1 HTS) | VLA-4 mod pick inactive
CCOC(=O)c1c(C)[nH]c(C(=O)COC(=O)c2ccncc2)c1C	none | VLA-4 mod pick inactive
COc1ccc(Cl)cc1NC(=O)CN(C)C(=O)Cn1c(=O)oc2ccccc21	none (no result: MEKK2mut PB1 HTS, MEKK2wt PB1 HTS, MEKK3 PB1 HTS) | VLA-4 mod pick inactive
CCc1c(C2(O)CCCCC2)[nH]c2ncccc12	none (no result: MEKK2mut PB1 HTS, MEKK2wt PB1 HTS, MEKK3 PB1 HTS)
Cc1ccccc1NC(=O)Cn1c(=O)oc2ccccc21	none
Cc1ccccc1Oc1ccc(NC(=O)C2CC=CCC2C(=O)O)cc1 (centres undefined)	VLA-4 inh 53.7 | VLA-4 mod pick inactive
COc1ccc(OC)c(NS(=O)(=O)c2c(C)nc3sccn3c2=O)c1	none
O=C(Nc1ccccc1F)c1ccncc1	none
Cn1cc(/C=N\NC(=O)C2COc3ccccc3O2)c2ccccc21 (centres undefined)	none
COc1cccc(-c2cc(C(=O)N3CCN(Cc4ccc5c(c4)OCO5)CC3)on2)c1	VLA-4 inh 55 | VLA-4 mod pick inactive
CCC(=O)c1ccc(-c2ccccc2)cc1	none
CN(C)/C=N/c1ncc(C(=O)c2ccccc2)s1	none

Screening data from PubChem.
